# Results from ChEMBL document CHEMBL3988442, “University of Dundee, Small-Polar-MMV Screening Library” (2021).
# Hit rate of the full screen: of about 48,000 compounds, about 13,000 (27%) showed an effect of 50% or more. The list shows a part of the results.
# Tested on: Wolbachia pipientis
# Assay: Anti-Wolbachia Cell-Based Screen
# Assay type: functional
# Set-up: scale not given: in the data most compounds retested in dose-response had high values
# Details: 5 µM
row,SMILES,Percent Effect [%]
1,CC(C)c1noc(CN(Cc2ccccc2F)C2CC2)n1,5.507
2,COc1ccc(S(=O)(=O)NCc2cccnc2N(C)C)cc1F,-8.756
3,COc1c(C2CCCN2CC(=O)Nc2cc(C)no2)c(C)nn1C (stereo not given),-8.496
4,O=C([C@@H]1CCCO1)N1CCN(Cc2ccncc2)c2ncccc2C1,98.82
5,CC(C)CCOCCNC(=O)Nc1ccc(F)c(C(N)=O)c1,86.61
6,CCc1nccc(CN2CCC(CNC(=O)Nc3ccccc3)C2)n1 (stereo not given),-10.66
7,CCc1ccc(CN2C[C@@H]3COC[C@H](NS(C)(=O)=O)[C@@H]3C2)o1.O=C(O)C(F)(F)F,136.7
8,CCC(C)(C)NC(=O)CN(C)C(c1cccc(F)c1)c1ccccn1 (stereo not given),3.895
9,OCCC1CN(c2ncnc3[nH]cnc23)CCN1Cc1cccs1 (stereo not given),9.965
10,N#Cc1ccsc1NC(=O)CCN1CCn2c(nnc2C2CC2)C1,113.3
11,Cc1noc2ncc(S(=O)(=O)Nc3cc(C(C)(C)C)n[nH]3)cc12,-0.8197
12,CN(CCc1ccccn1)[C@@H]1CCN(c2cccc(C#N)n2)C[C@H]1O,16.97
13,CC(=O)c1cccc(OCCCC(=O)N(C)C2CCN(C)CC2)c1,-6.579
14,CN(C)C(=O)N1CCN(Cc2cnc(-c3ccsc3)s2)CC1,-2.871
15,COCCN1CC2(CCC1=O)CCN(Cc1cc(F)ccc1Cl)CC2,8.376
16,CC(C)OCCCNC(=O)c1ccc(-c2ccco2)[nH]c1=O,-5.072
17,O=C(COC1CCOC1)N(CC(F)F)c1cccc(Cl)c1 (stereo not given),-1.811
18,CNc1nc(C(=O)NCc2cccnc2N(C)C)cs1,-18.64
19,Cn1cnc2c1C(COCc1ccccc1)N(Cc1ccncc1)CC2.O=C(O)C(F)(F)F.O=C(O)C(F)(F)F.O=C(O)C(F)(F)F (stereo not given),-5.71
20,O=S(=O)(c1ccc(Cl)s1)N1CCCn2ncnc21,95.01

row,SMILES,Percent Effect [%]
1,Cc1cc(C(=O)NC2CCN(CC(N)=O)CC2)nn1C(C)(C)C,133.1
2,CN(C)c1ncnc2c1CCN(S(=O)(=O)c1cccc(Cl)c1Cl)C2,-2.011
3,O=C(NCCNc1ncccn1)N1CCSCC1,-3.552
4,Cc1cc(N(C)CCN(C)C)n2nc(C)cc2n1,-8.762
5,O=C(CCn1cncn1)NCC1CCOC1 (stereo not given),0.0368
6,O=C(CC1CC1)N1C[C@@H]2CCN(c3cccnc3)C[C@@H]2C1.O=C(O)C(F)(F)F,87.47
7,O=C(NCC(c1ccc(F)cc1)N1CCOCC1)Nc1cn[nH]c1 (stereo not given),114.1
8,COc1cc(N2CC[C@@H]3O[C@@H](c4ccncn4)C[C@H]3C2)ncn1,-28.63
9,Cc1nnc2n1CCN(C(=O)c1cn(-c3ccc(F)cc3)nn1)C2,133.8
10,CC1(CNS(=O)(=O)c2cccc(C(=O)N3CCSCC3)c2)COC1,5.198
11,Cc1nc(CSCCC(=O)NCc2ccc(N(C)C)cc2)cs1,100.6
12,CCC1CCN(CCn2cnc3c(C)csc3c2=O)CC1,-5.154
13,CCOc1ccccc1NC(=O)NCC(C)(O)CCSC (stereo not given),-5.529
14,CN(Cc1nc(C(F)(F)F)cs1)C(=O)CCc1ccccn1,104.8
15,Cc1nc(C)n(CC2CCCCN2CCCS(C)(=O)=O)n1 (stereo not given),12.99
16,Cc1nc2ccccc2c(=O)n1Cc1nnnn1C1CC1,-4.17
17,Cc1cnc(CNC(=O)CCCn2cnc3ccccc3c2=O)cn1,123.4
18,CC(C1CCN(Cc2cnc(-c3cccs3)nc2)CC1)N(C)C (stereo not given),1.758
19,Cc1nccn1[C@@H]1CC[C@@H](NC(=O)Cn2c(C)nc3ccccc32)[C@H]1O,99.52
20,CCOc1cccc(C(=O)N2CCC3(CC2)[C@H](O)C[C@@H]3OC)c1,2.834

row,SMILES,Percent Effect [%]
1,Cc1c(CN2CCc3[nH]cnc3C2C(=O)O)[nH]c2ccc(F)cc12 (stereo not given),4.217
2,N#Cc1cccc(N2CCC(CO)(CCc3ccccc3)CC2)n1,-13.62
3,Cc1ccc(Cc2cnc(NC(=O)C3CNC(=O)N3)s2)cc1F (stereo not given),1.212
4,CCCNC(=O)CN1CCC(C(=O)Nc2cnn(CC)c2)CC1,2.919
5,Cc1cc(C)cc(OCCC(=O)N2CCOCC2c2ncon2)c1 (stereo not given),-11.58
6,CCN1CCCC(CN(C)c2nccc(-c3ccc(C)nc3C)n2)C1 (stereo not given),89.59
7,O=C1NCC2(CCCN(C(=O)c3ccc4c(c3)CCO4)C2)O1 (stereo not given),16.66
8,CC(C)CNC(=O)[C@H]1CCS(=O)(=O)[C@@H]2CN(Cc3ccc(Cl)cc3)C[C@H]12.O=C(O)C(F)(F)F,20.84
9,O=C(CCSc1ccccc1F)N1CCN(c2cnccn2)CC1,4.662
10,Cc1nn(C)c(C)c1CCC(=O)NCc1csc(N2CCCC2)n1,-4.027
11,Cc1cnc(-c2nc(O)c3c(n2)CN(C(=O)CC2CCCC2)CC3)cn1,148.5
12,COC(=O)CSCc1noc(-c2ccc(C)cc2)n1,-9.658
13,Cc1cc(=O)n(C)cc1NC(=O)CC1CCC1,-11.35
14,Cc1ncc(CN(Cc2ccccn2)Cc2ccccc2Cl)n1C.O=C(O)CC(O)(CC(=O)O)C(=O)O,124.9
15,Cc1cnc2n1CCN(C)C21CCN(C(=O)CC(C)C)CC1.O=C(O)C(F)(F)F,6.371
16,CCN(C(=O)NCCc1ccccc1Cl)C(C)CS(C)(=O)=O (stereo not given),-2.563
17,C[C@@H]1CN(Cc2ccc(-c3ccncc3)cc2F)CC(C(N)=O)O1 (stereo not given in full),-2.76
18,COCCNC(=O)CN1CCN(c2nc(C)cs2)C(C)C1 (stereo not given),5.094
19,CCN(CC)C(=O)CN1CCC(c2nc(C)c3c(n2)N(C)CCC3)CC1,126.4
20,CCc1nc(CN2CCCN(C(=O)c3c(C)noc3C)CC2)cs1,-12.93
